From PubChem BioAssay (NCATS)
Inconclusive results are not listed. The source made the active and inactive calls. Calls come from the whole dose curve; as a rule, active = well fitted inhibition curve with a large enough effect; inconclusive = small, poorly fitted or top-dose-only effect; inactive = flat fitted curve, though single readings scatter.

What follows are molecules tested against Lysine-specific demethylase 5B (Homo sapiens) (UniProt Q9UGL1) (assay: Optimization screen for KDM5B Histone Demethylases FDH coupled qHTS against the LOPAC library (AID 1347166)). Conditions: KDM5B demethylation, FDH-coupled NADH fluorescence (FDH is formaldehyde dehydrogenase); series mostly up to 57.5 µM.
Sequence of Lysine-specific demethylase 5B (Homo sapiens) (Q9UGL1 whole entry, looked up): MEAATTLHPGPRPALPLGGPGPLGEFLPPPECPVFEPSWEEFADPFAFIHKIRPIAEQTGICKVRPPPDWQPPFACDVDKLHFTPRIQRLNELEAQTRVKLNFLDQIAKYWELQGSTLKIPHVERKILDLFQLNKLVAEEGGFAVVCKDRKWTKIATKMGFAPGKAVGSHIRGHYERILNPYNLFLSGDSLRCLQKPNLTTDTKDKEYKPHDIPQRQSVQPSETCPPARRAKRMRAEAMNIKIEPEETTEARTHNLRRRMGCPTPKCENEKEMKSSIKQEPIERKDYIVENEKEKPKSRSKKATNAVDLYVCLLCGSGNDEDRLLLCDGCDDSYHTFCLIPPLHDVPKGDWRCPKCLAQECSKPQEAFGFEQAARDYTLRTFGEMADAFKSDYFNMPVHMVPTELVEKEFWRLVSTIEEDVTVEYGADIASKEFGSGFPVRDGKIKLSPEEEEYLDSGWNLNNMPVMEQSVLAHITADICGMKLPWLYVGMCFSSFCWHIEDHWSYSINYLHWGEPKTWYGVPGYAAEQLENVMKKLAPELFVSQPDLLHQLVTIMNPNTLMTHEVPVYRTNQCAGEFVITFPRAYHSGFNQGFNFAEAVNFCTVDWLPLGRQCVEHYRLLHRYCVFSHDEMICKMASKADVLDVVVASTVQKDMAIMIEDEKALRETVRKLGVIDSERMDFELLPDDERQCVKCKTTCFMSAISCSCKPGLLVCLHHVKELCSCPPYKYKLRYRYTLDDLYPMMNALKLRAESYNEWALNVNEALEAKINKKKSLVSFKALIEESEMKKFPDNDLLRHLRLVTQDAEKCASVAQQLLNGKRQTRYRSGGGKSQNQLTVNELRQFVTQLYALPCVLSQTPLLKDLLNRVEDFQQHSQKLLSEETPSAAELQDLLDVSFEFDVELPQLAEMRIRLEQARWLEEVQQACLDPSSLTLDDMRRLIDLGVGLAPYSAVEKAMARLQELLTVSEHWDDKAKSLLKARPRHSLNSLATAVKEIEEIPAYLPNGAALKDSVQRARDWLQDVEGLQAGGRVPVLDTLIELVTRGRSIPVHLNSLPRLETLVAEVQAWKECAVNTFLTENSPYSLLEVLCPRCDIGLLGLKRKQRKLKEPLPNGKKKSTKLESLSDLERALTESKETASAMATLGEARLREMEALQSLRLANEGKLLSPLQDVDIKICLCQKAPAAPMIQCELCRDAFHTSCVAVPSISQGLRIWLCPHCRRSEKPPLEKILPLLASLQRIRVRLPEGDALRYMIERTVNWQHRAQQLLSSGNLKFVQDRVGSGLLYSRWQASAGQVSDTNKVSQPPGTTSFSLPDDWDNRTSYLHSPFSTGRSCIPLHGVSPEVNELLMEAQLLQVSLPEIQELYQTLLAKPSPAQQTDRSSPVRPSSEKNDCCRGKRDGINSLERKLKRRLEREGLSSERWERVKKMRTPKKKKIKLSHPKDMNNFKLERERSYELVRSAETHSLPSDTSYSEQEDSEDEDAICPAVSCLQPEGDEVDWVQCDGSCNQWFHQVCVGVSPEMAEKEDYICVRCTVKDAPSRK
Outline: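 KDM5BDeltaAP (200nM final) in 50mM HEPES pH 7.5, 0.01% Tween-20 was preincubated with compound for 10 min at room temperature. A substrate mix of 12.5uM H3K4Me3, 25uM a-ketoglutarate, ascorbate, Fe2+, NAD+ and formaldehyde dehydrogenase was then added. NADH fluorescence (340/450 nm) was read initially and after 30 min.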
For `O=C(O)[C@@H]1C[C@@H](C(=O)O)N1`, the outcome was “inactive”.
In the case of `O=C(c1ccc(Cl)cc1)N1CCN(c2ccc([N+](=O)[O-])c3ncccc23)CC1`, the outcome was “inactive”.
With `N[C@@H](CC(=O)O)C(=O)O` the outcome was “inactive”.
In the case of `Brc1c(Br)c(Br)c2n[nH]nc2c1Br`, the outcome was “inactive”.
For `CC12C(=O)OC(=O)C1(C)C1CCC2O1` (centres undefined), the outcome was “inactive”.
In the case of `COC(=O)c1c(C)[nH]c(C)c1C(=O)c1ccccc1Cc1ccccc1`, the outcome was “inactive”.
`CN1CCC[C@H]1c1cccnc1` was tested, and the outcome was “inactive”.
For `CC(C)Cc1ccc([C@H](C)C(=O)O)cc1`, the outcome was “inactive”.
`CCN(CC)c1ncnc2c1ncn2[C@@H]1O[C@H](COP(=O)(O)OP(=O)(O)C(Br)(Br)P(=O)(O)O)[C@@H](O)[C@H]1O` was tested, and the outcome was “inactive”.
With `CCC1C(=O)OCC1Cc1cncn1C` (centres undefined) the outcome was “inactive”.
In the case of `OCC1O[C@H](O)C(Cl)C(O)C1O` (some centres undefined), the outcome was “inactive”.
`CCOC(=O)N1CCN(/[N+]([O-])=N/Oc2ccc([N+](=O)[O-])cc2[N+](=O)[O-])CC1` was tested, and the outcome was “inactive”.
In the case of `NC[C@H]1O[C@@H](n2cnc3c(N)ncnc32)[C@H](O)[C@@H]1O`, the outcome was “inactive”.
With `CN(C)CCC(c1ccc(Cl)cc1)c1ccccn1` (centres undefined) the outcome was “inactive”.
